NadD inh: inhibitors of S. aureus NadD, primary screen, biochemical, colorimetric, uHTS; inhibition, % at 20 µM; purified NadD enzyme, colorimetric absorbance read-out; hit rate 0.78% among 360,000; AID 602399, 2012; in the data active = inhibition above about 26%
Pemphigus Ab inh: inhibitors of pemphigus antibody binding to DSG3, primary screen, biochemical, bead-based, flow cytometry, scFv-GFP. AID 588358, 2011. DSG3-coupled beads, scFv-anti-DSG3-GFP binding; hits give low values. Desmoglein-3 (Homo sapiens), P32926. binding (percent of control), % at 10 µM. hit rate 0.48% among 310,000;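 active = binding more than 3 SD below its plate's average and above zero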;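 note: hits lower antibody fragment binding to DSG3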
DAGLB inhibitor: DAGLB lipase inhibitors, primary screen, biochemical, fluorescence, HTS; Diacylglycerol lipase-beta (Homo sapiens), Q8NCG7; HEK293T DAGLB membrane lysate, EnzChek fluorogenic substrate; inhibition, % at 5.17 µM; hit rate 0.059% among 340,000; AID 504411, 2011; in the data active = inhibition above about 34%
Target sequence (Q8NCG7 whole entry, looked up): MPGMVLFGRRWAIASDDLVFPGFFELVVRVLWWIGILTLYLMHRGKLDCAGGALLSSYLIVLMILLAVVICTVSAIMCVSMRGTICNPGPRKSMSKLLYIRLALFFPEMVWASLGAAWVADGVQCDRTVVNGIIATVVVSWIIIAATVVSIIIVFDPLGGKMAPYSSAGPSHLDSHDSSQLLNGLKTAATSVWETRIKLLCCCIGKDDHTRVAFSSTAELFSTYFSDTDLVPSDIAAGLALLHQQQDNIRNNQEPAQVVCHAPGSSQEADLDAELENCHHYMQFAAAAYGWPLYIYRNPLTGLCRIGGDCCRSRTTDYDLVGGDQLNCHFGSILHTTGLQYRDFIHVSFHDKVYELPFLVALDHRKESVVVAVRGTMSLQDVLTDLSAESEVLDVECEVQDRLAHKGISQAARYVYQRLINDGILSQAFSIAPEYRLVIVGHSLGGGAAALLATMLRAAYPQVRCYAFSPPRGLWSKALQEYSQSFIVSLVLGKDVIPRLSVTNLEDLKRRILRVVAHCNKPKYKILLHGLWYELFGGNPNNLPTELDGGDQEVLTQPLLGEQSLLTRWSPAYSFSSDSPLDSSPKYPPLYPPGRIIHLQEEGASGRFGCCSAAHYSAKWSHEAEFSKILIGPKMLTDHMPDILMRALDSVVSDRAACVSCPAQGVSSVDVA
bovine MsrA act: bovine MsrA enzyme activators, primary screen, biochemical, absorbance, HTS; Methionine sulfoxide reductase A (Bos taurus); purified bovine MsrA, absorbance read-out; activation, % at 10.6 µM; hit rate 0.3% among 360,000; AID 602163, 2012; in the data active = activation above about 7.5%
rCAG binder: binders of r(CAG) RNA repeats, primary screen, biochemical, fluorescence. inhibition, % at 3 µM. hit rate 1.3% among 370,000. r(CAG) RNA repeat, TO-PRO-1 dye displacement fluorescence;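 active = inhibition above the plate cutoff, the mean of all test compounds on that plate plus 3 SD, cut at about 35% in these data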;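 note: higher means more dye released from RNA so lower well fluorescence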
MsrA inh: bovine MsrA enzyme inhibitors, primary screen, biochemical, absorbance, HTS; AID 651718, 2012; purified bovine MsrA, absorbance read-out; hit rate 0.75% among 360,000; inhibition, % at 15.5 µM; in the data active = inhibition above about 4.5%
Each line names hits and unclear results; the compound was inactive in the other large screens. Sampled rows, rich in hits. Any-hit rate of the full collection: about 3.2%.

COC(=O)c1ccc(C2C(Oc3ccccc3)C(=O)N2CCc2ccc(OC)c(OC)c2)cc1 (stereo not drawn)	Pemphigus Ab inh 83
c1coc(-c2nc3nc4ccccc4nc3n2CC2CCCO2)c1 (stereo not drawn)	none (no result: Pemphigus Ab inh)
O=C(NCc1ccco1)C12CN(Cc3ccccc3)CC1C(c1ccc([N+](=O)[O-])cc1)=NO2 (stereo not drawn)	none
O=C1Cc2cccc(=O)c(O)c2C(=O)O1	none
CC(C)C[C@@H]1COc2cc(N3CCCC3)ccc2S(=O)(=O)N1C	none (no result: NadD inh, Pemphigus Ab inh, DAGLB inhibitor, bovine MsrA act, MsrA inh)
CCOc1ccc(N(C)S(=O)(=O)c2cc(-c3cc(C)no3)ccc2OC)cc1	none (no result: Pemphigus Ab inh)
Cc1ccc(C(=O)N/N=C/c2nc3ccccc3n2C)cc1	none
Cc1cccc(NC(=O)/C(C#N)=C/c2ccc[nH]2)c1C	none
Cc1ccc(NC(=O)Cc2ccc([N+](=O)[O-])cc2)c(Br)c1	Pemphigus Ab inh 6.2
O=C1C[C@@H](C(=O)Nc2ccc(Cl)cc2)[C@@H](c2ccccc2)O1	none (no result: NadD inh, Pemphigus Ab inh, DAGLB inhibitor, bovine MsrA act, MsrA inh)
COc1ccc(CNc2cccc3[nH]c(C(F)(F)F)nc23)cc1	rCAG binder 42
Nc1c(S(=O)(=O)c2ccccc2)cnc2c(-c3ccc(F)cc3)cnn12	Pemphigus Ab inh -18
CCn1c(-c2csc(-c3ccccc3)n2)n[nH]c1=S	Pemphigus Ab inh -34
C[C@H](CO)N1C[C@H](C)[C@@H](CN(C)S(=O)(=O)c2ccccc2F)Oc2ncc(C#Cc3cccnc3)cc2C1=O	none
COc1cccc(C(C)(O)c2nc(-c3ccc(S(C)(=O)=O)cc3)cs2)c1 (stereo not drawn)	none (no result: Pemphigus Ab inh, DAGLB inhibitor)
NC(=S)n1[nH]c(-c2ccc([N+](=O)[O-])cc2)c(N=Nc2ccccc2[N+](=O)[O-])c1=O	NadD inh 64
Cc1nc2c(C)cccn2c(=O)c1NC(=O)COc1ccccc1	none
O=C(O)CCN1C(=O)/C(=C/c2cn(-c3ccccc3)nc2-c2cccs2)SC1=S	NadD inh 31
COc1ccc(Cl)cc1NC(=O)COC(=O)c1cc(NS(=O)(=O)c2cccs2)ccc1O	NadD inh 33
COc1ccc(C2/C=C\CC(NC(=O)OCC3c4ccccc4-c4ccccc43)CC(=O)N2Cc2ccccc2F)cc1 (stereo not drawn)	Pemphigus Ab inh 83 (no result: rCAG binder, MsrA inh)
O=c1c2c([N+](=O)[O-])cc([N+](=O)[O-])cc2sn1Cc1ccccc1	Pemphigus Ab inh 37
CCOc1ccc(/C(CCC(=O)O)=N/NC(=S)NCCc2ccccc2)cc1	rCAG binder 36
O=C(NCc1cccnc1)c1ccc(-c2ccc(Cl)cc2)o1	Pemphigus Ab inh 58
COc1ccc(C(=O)Nc2ccc(Oc3ncnc4sc(-c5ccccc5)cc34)cc2)cc1OC	Pemphigus Ab inh -207
COc1ccc2cc(C(=O)COC(=O)COc3ccc4c(C)cc(=O)oc4c3)ccc2c1	Pemphigus Ab inh 69.2
O=C(NC1CCCCC1)C(c1ccccc1)n1c(=O)c(-c2cc3ccccc3[nH]2)nc2ccccc21 (stereo not drawn)	none (no result: NadD inh, Pemphigus Ab inh, DAGLB inhibitor, bovine MsrA act)
CN(C)c1ccc(C(=O)OCC(=O)N2CCCCCC2)cc1	none
CC1(C(=O)NS(=O)(=O)C2CC2)CCCN(C(=O)c2ccc(C(F)(F)F)cc2)C1 (stereo not drawn)	none (no result: Pemphigus Ab inh, DAGLB inhibitor)
O=C(NC(=O)c1cccc(Cl)c1)OC[C@@H]1CCCN2CCCCC12 (stereo partly drawn)	none
O=C(O)c1ccc(NC(=S)NC(=O)c2ccc(-c3ccccc3)cc2)cc1	Pemphigus Ab inh 31
NC(=S)n1[nH]c(-c2ccc([N+](=O)[O-])cc2)c(N=Nc2cccc([N+](=O)[O-])c2)c1=O	NadD inh 77
CCCCNC(=O)OCCCN1CCC2(CCC(c3ccccc3)CC2)C1 (stereo not drawn)	none (no result: NadD inh, Pemphigus Ab inh, DAGLB inhibitor, bovine MsrA act, MsrA inh)
Cc1ccc(C(=O)N/C(=C\c2cn(C)c3ccccc23)C(=O)N2CCOCC2)cc1	none
CC(C)CCN(C)C1CCN(C(=O)Nc2ccccc2)CC1	none (no result: NadD inh, Pemphigus Ab inh, DAGLB inhibitor, bovine MsrA act, MsrA inh)
Cc1cc(C)c(S(=O)(=O)NCc2ccc3c(c2)cc(C)n3C)c(C)c1	none
O=C(OCCOCCN=C1NS(=O)(=O)c2ccccc21)c1ccc(F)cc1	Pemphigus Ab inh 48
CCCN(C(=O)CCc1cn(CCC)c2ccccc12)c1ccc(Oc2cccnc2)cc1	none (no result: NadD inh, Pemphigus Ab inh, DAGLB inhibitor, bovine MsrA act)
Cc1nn(C)c2c1NC(=O)CS2	none
Cc1ccc(-c2[nH]nc(N)c2N=Nc2ccccc2C)cc1	none
Cc1ccc(NC(=O)CSCC(=O)N(C)Cc2ccc(Cl)c(Cl)c2)cc1	none
Cc1ccc(NC(=O)c2cc(S(=O)(=O)N3CCCC3)cn2C)cc1C	Pemphigus Ab inh 18
Cc1cc(C)c(C(=O)/C=C/C=C/c2ccccc2)c(=O)[nH]1	none
C#CCN(C[C@H]1[C@H](OC(=O)NCc2ccccc2F)[C@H](OC(=O)NCc2ccccc2F)C[C@@H](C(=O)OC)[C@H]1C(=O)OC)S(=O)(=O)c1ccc(C)cc1	none (no result: Pemphigus Ab inh)
COc1cc2cc(c1Cl)N(C)C(=O)CC(OC(=O)C(C)N(C)C(C)=O)C1(C)OC1C(C)C1CC(O)(NC(=O)O1)C(OC)C=CC=C(C)C2 (stereo not drawn)	none
CN([C@@H](Cc1ccc(OS(=O)(=O)c2cccc3cnccc23)cc1)C(=O)N1CCN(c2ccccc2)CC1)S(=O)(=O)c1cccc2cnccc12	NadD inh 32 (no result: rCAG binder, MsrA inh)
CCn1c(C(=O)O)c(CC(=O)Nc2ccccc2F)c2ccccc21	none
COc1ccc(-c2nnn(CC(=O)NCCc3ccc(OC)c(OC)c3)n2)cc1	Pemphigus Ab inh 38
O=C(ONc1ccc(N=NC(=O)c2ccccc2O)cc1)c1ccccc1	none
O=C1Nc2ccccc2/C1=N\N=C\C1=C(N2CCOCC2)C(=C\c2ccccc2)/CC1	Pemphigus Ab inh 80
COc1ccc(CCNC(=O)Cn2nnc(-c3cccs3)n2)cc1OC	none
O=C1N=C(N2CCN(c3ccccc3)CC2)S/C1=C\c1cn[nH]c1-c1ccccc1	NadD inh 48
CCN=C1S/C(=C/c2ccc(-c3ccc(Cl)cc3C(=O)O)o2)C(=O)N1CC	rCAG binder 55.4
Fc1ccc(C2=Nc3cccc4cccc(c34)N2)cc1	none
O=c1c2ccccc2oc2cc(NCCCN3CCOCC3)ccc12	MsrA inh 4.6
O=[N+]([O-])c1ccc2[nH]c(=S)sc2c1	bovine MsrA act 9.6 (no result: Pemphigus Ab inh)
COc1ccc(-c2ccc3c(c2)S(=O)(=O)c2cccc(C(=O)NC4CCCCC4)c2C3=O)cc1OC	Pemphigus Ab inh 53.9 (no result: rCAG binder, MsrA inh)
C=C1CCCC2OC(CC3=CC4/C(C)=C/CC(C)CC(/C=C(\C)C(O)C5CC(O)C(O)C(CCC(O)/C=C/C(C)=C/CCC6=NCCC(C3)C64C)O5)OC(=O)CC3OC(C(O)C1)C(O)C3O)CC(O)C2O (stereo not drawn)	none (no result: Pemphigus Ab inh, DAGLB inhibitor)
CCN(Cc1ccccc1)c1cc2c(c3c1ccn3C)C1CCC2C1 (stereo not drawn)	none (no result: Pemphigus Ab inh, DAGLB inhibitor)
